In PubChem BioAssay (NCI):
About 83,000 compounds went through this panel and 20% of them were active in at least one assay; those are over-represented in the sample as a whole.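 Note: values are percent growth. 100 is the growth of untreated cells, values between 100 and 0 indicate rising inhibition; between -100 and 0 indicates cell death.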 Active and inactive are the calls of the source. How the source made its calls: active means growth percent below 10; inactive means the rest.

Tests used:
Assay in all cases: NCI-60 one-dose screen, 48 h (100 = growth as untreated, 0 = no growth, -100 = all killed)
[1] = tested on: NCI-H23 lung; conditions: 10 µM unless noted
[2] = tested on: NCI-H322M lung; conditions: 10 µM unless noted
[3] = tested on: HOP-92 NSCLC; conditions: 10 µM unless noted
[4] = tested on: NCI-H522 lung; conditions: 10 µM unless noted
[5] = tested on: K-562 leukemia; conditions: 10 µM unless noted
[6] = tested on: U251 CNS; conditions: 10 µM unless noted
[7] = tested on: SK-MEL-28 melanoma; conditions: 10 µM unless noted
[8] = tested on: SK-MEL-2 melanoma; conditions: 10 µM unless noted
[9] = tested on: CCRF-CEM leukemia; conditions: 10 µM unless noted
[10] = tested on: SR leukemia; conditions: 10 µM
[11] = tested on: OVCAR-4 ovarian; conditions: 10 µM unless noted
[12] = tested on: IGROV1 ovarian; conditions: 10 µM
[13] = tested on: BT-549 breast; conditions: 10 µM
[14] = tested on: NCI-H226 lung; conditions: 10 µM unless noted
[15] = tested on: HOP-62 NSCLC; conditions: 10 µM unless noted
[16] = tested on: MALME-3M melanoma; conditions: 10 µM unless noted
[17] = tested on: LOX IMVI melanoma; conditions: 10 µM unless noted
[18] = tested on: EKVX NSCLC; conditions: 10 µM unless noted
[19] = tested on: RPMI-8226 leukemia; conditions: 10 µM unless noted

Measured: growth

COc1cc(CNCCc2ccc(Cl)cc2)cc(OC)c1O
inactive: [1] 67% | [2] 78.9% | [3] 60.6% | [4] 16.1% | [5] 21.7% | [6] 58.5% | [7] 69.9% | [8] 27.8% | [9] 46.9% | [10] 14.5% | [11] 69% | [12] 81.3% | [13] 71.8%

Clc1ccc(SSC(Cl)(Cl)Cl)cc1
inactive: [14] 110% | [2] 112% | [15] 106% | [3] 84.8% | [4] 107% | [5] 112% | [16] 95.7% | [6] 98.6% | [17] 103% | [7] 120% | [8] 123% | [18] 108% | [9] 109% | [10] 107% | [19] 119% | [11] 108% | [12] 107% | [13] 121%

CCC[CH2][Sn]1([CH2]CCC)[O]C(=O)c2cccc([N+](=O)[O-])c2C(=O)[O]1
active: [14] -83.1% | [15] -90.7% | [3] -91.7% | [4] -94.8% | [5] -12.3% | [16] -88.4% | [17] -72% | [7] -93.3% | [8] -92% | [9] -47.7% | [10] -31.6% | [19] -40.5% | [11] -91.6% | [12] -76% | [13] -99.6%

CCOc1c(Cl)cc(CNC(C)C(O)c2ccccc2)cc1OC (configuration not stated)
inactive: [1] 80.4% | [2] 92% | [15] 73.3% | [4] 69.1% | [5] 13.9% | [16] 46.9% | [6] 34.3% | [17] 57.1% | [7] 41.5% | [8] 72.7% | [9] 77.7% | [10] 10.8% | [19] 71.7% | [12] 66% | [13] 72.2%

COc1cc(C2CC(=O)Nc3nc(N)[se]c32)c(OC)c2c1OCO2 (configuration not stated)
inactive: [1] 99.7% | [2] 22.6% | [15] 32.7% | [3] 105% | [4] 99.1% | [16] 102% | [6] 48% | [17] 104% | [7] 104% | [8] 101% | [18] 94.4% | [11] 96.3% | [12] 83.6% | [13] 101%

COc1c(O)c2c3c(c1OC)-c1ccccc1CC3N(C)CC2 (configuration not stated)
inactive: [1] 102% | [2] 96.1% | [15] 104% | [3] 110% | [4] 88.6% | [5] 92.3% | [16] 105% | [6] 99.1% | [17] 99.3% | [7] 117% | [18] 115% | [9] 98.7% | [10] 75.1% | [19] 102% | [11] 120% | [12] 96.8%

CNC(=O)Oc1ccccc1-c1ccccc1
inactive: [14] 113% | [15] 103% | [3] 101% | [4] 85.9% | [5] 99.6% | [16] 102% | [17] 104% | [7] 109% | [8] 76.3% | [10] 99% | [19] 99.4% | [11] 110% | [12] 99.3% | [13] 103%

Oc1ccc(Br)cc1CN1CCN(Cc2ccc(Cl)cc2)CC1
active: [4] -84.4% | [5] -34.3%
inactive: [1] 91.1% | [2] 103% | [15] 57.6% | [3] 24.8% | [6] 48.9% | [7] 88.2% | [8] 88.2% | [10] 22.7% | [19] 16.7% | [11] 65.5%

OC1CCCCC1N1CCC(c2ccccc2)CC1 (configuration not stated)
inactive: [1] 100% | [14] 114% | [16] 103% | [6] 105% | [17] 99.4% | [7] 103% | [18] 104% | [9] 99.2% | [10] 94% | [19] 107% | [11] 109% | [12] 112% | [13] 97.6%

CCCCOC(=O)c1ccccc1C(=O)O.CCCCOC(=O)c1ccccc1C(=O)O.[Cu+2]
inactive: [1] 107% | [2] 104% | [4] 95% | [5] 96.2% | [16] 83.3% | [7] 111% | [8] 117% | [9] 108% | [10] 92.7% | [11] 101% | [12] 122% | [13] 105%
